Screening results from PubChem BioAssay.
IDE exosite FP – exo-site inhibitors of human IDE, primary screen, biochemical, fluorescence anisotropy, probe displacement. Insulin-degrading enzyme (Homo sapiens), P14735. purified IDE, FL-6b probe fluorescence polarization; hits give low values. 17,000 tested, 6.3% active. z-score at 20 µM. AID 1259349, 2017;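 active = z-score of -3 or lower, meaning strong loss of probe binding signal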;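 note: His-tagged human IDE residues 42-1019 made in E. coli with 30 nM FL-6b probe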
Target sequence (P14735 42-1019 limits assumed): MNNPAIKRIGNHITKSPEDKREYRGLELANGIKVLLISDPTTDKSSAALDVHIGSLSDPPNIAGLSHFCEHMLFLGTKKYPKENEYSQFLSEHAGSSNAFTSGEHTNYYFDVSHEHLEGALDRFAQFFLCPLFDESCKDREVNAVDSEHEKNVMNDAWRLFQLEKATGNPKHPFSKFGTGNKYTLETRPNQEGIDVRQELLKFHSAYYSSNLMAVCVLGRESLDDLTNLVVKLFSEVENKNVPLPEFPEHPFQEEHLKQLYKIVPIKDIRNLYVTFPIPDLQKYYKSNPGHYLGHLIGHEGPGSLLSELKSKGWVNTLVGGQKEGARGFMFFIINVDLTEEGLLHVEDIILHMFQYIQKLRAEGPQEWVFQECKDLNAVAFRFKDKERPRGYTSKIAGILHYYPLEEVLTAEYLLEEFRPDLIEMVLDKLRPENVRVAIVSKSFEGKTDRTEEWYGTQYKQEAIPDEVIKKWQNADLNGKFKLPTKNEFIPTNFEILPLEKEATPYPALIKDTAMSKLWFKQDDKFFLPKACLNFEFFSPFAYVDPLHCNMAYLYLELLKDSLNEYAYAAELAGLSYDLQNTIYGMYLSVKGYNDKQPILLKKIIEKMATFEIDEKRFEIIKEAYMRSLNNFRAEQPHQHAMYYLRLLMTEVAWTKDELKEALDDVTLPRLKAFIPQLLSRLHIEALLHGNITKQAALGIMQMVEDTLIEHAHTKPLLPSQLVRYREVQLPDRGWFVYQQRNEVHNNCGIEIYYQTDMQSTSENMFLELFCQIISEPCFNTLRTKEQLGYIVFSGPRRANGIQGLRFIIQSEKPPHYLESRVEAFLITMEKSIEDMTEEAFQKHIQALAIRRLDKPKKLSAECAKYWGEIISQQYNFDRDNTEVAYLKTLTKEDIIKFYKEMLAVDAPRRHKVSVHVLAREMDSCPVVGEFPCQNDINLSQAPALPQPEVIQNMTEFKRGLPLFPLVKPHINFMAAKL
Each line names hits and unclear results; the compound was inactive in the other large screens; ! = repeats disagree. Shown is part of a subset that was picked to be rich in hits.

CCCNC(=O)N1CC(=O)N2[C@H](CO)[C@@H](c3ccc(-c4ccc(C)cc4)cc3)[C@@H]2C1	none
N#C[C@@H]1[C@H](c2ccccc2-c2ccc(F)cc2)[C@H](CO)N1C(=O)Cc1cccnc1	none
CC(C)C#Cc1ccc([C@@H]2[C@@H](CO)N3C(=O)CN(C(=O)Cc4cccnc4)C[C@H]23)cc1	none
CO[C@H]1CN(C)C(=O)c2cc(NC(=O)NC3CCCCC3)ccc2OC[C@H](C)N(CC2CCOCC2)C[C@H]1C	none
O=C(NC1CCCC1)N1CC(=O)N2[C@H](CO)[C@@H](c3ccc(-c4cccnc4)cc3)[C@H]2C1	none
COc1cccc(S(=O)(=O)N2CCCCN3[C@H](CO)[C@@H](c4ccc(-c5ccccc5)cc4)[C@@H]3C2)c1	none
O=S(=O)(Cc1ccccc1)N1CCCCN2[C@H](C1)[C@H](c1ccc(-c3cncnc3)cc1)[C@@H]2CO	none
CCCC#Cc1ccc([C@H]2[C@@H](C#N)N(C(=O)C3CCC3)[C@H]2CO)cc1	none
O=C(c1ccc2c(c1)OCO2)N1CC(=O)N2[C@H](C1)[C@H](c1ccc(-c3ccccc3)cc1)[C@@H]2CO	none
COc1ccccc1-c1ccc([C@H]2[C@H](CO)N3CCCCN(Cc4ccncc4)C[C@@H]23)cc1	IDE exosite FP -8
COc1ccc(-c2ccc([C@H]3[C@@H](C#N)N(C(=O)C4CCC4)[C@@H]3CO)cc2)cc1	none
COc1cc(CN2[C@@H]3CNC[C@H]2C3c2ccc(-c3cccc(C)c3)cc2)cc(OC)c1 (stereo not given in full)	IDE exosite FP -7.2
O=C(NC1CCCCC1)N1CC(=O)N2[C@H](C1)[C@@H](c1ccc(-c3cccc(F)c3)cc1)[C@@H]2CO	IDE exosite FP -7.9
CCc1cnc(N2[C@H](CO)[C@H](c3ccc(C4=CCCCC4)cc3)[C@@H]2C#N)s1	none
Cc1ccc(-c2ccc([C@H]3[C@H](CO)N4CCCCN(C)C[C@@H]34)cc2)cc1	none
O=C(CC1CC1)N1[C@@H](CO)[C@@H]2c3ccccc3N(S(=O)(=O)c3ccccc3F)C[C@@H]21	none
COc1ccc2c3c([nH]c2c1)[C@H](CO)N(Cc1ccccn1)CC31CN(C(=O)CC2CC2)C1	none
CC(=O)N1CC2(C1)[C@@H](c1ccc(-c3ccc(F)cc3)cc1)[C@@H](CO)N2CC1CC1	none
C/C=C/c1ccc([C@H]2[C@@H](CO)N3C(=O)CN(C(=O)Nc4ccc(F)cc4)C[C@H]23)cc1	none
CC(C)(C)[S@](=O)N1Cc2cc(C(=O)NCC(F)(F)F)nc(-c3cccc(-c4cccc(F)c4)c3)c2[C@@H]1CCO	none
COc1ccccc1-c1ccc([C@@H]2[C@@H](C#N)N[C@@H]2CO)cc1	IDE exosite FP -8.94
CS(=O)(=O)N1CC(=O)N2[C@H](C1)[C@H](c1ccc(C#CC3CCCC3)cc1)[C@@H]2CO	none
O=C(C[C@H]1CC[C@H](NC(=O)c2ccc3c(c2)OCO3)[C@@H](CO)O1)NCc1ccc(Oc2ccccc2)cc1	none
COc1ccc(-c2ccc([C@H]3[C@@H](CO)N4C(=O)CN(C(=O)NC(C)C)C[C@@H]34)cc2)cc1	none
COc1ccc2c3c(n(C)c2c1)[C@H](CO)N(C)CC31CN(S(=O)(=O)c2cccs2)C1	none
COc1cccc(-c2ccc([C@@H]3[C@@H](CO)N(C(=O)Cc4ccccc4)[C@H]3C#N)cc2)c1	none
O=C(NC[C@H]1N[C@H](CO)[C@@H]1c1ccc(-c2cncnc2)cc1)C1CCCCC1	none
O=C(CC1CC1)N1CC2(C1)[C@H](c1ccccc1)[C@@H](CO)N2C(=O)c1ccccn1	none
CC(C)C#Cc1ccc([C@@H]2[C@H](C#N)N(C(=O)C3CCC3)[C@H]2CO)cc1	none
CC(=O)N1[C@H](CO)[C@H](c2ccc(-c3ccncc3)cc2)[C@@H]1CNC(=O)CC1CC1	none
C/C=C/c1ccc([C@@H]2[C@@H](CO)N3C(=O)CN(Cc4ccc(F)cc4)C[C@H]23)cc1	none
Cc1ccccc1-c1ccc([C@H]2[C@@H](CO)N3CCCCN(S(=O)(=O)c4ccc(F)cc4)C[C@H]23)cc1	none
COCC(=O)N1CCCCN2[C@H](C1)[C@H](c1ccc(C#Cc3ccc(OC)cc3)cc1)[C@@H]2CO	none
CCC(=O)N(C)C[C@H]1[C@@H](c2ccc(-c3cccc(F)c3)cc2)[C@@H](CO)N1C(C)=O	none
COCC(=O)N1CCCCN2[C@@H](CO)[C@@H](c3ccc(C#Cc4ccccc4)cc3)[C@@H]2C1	IDE exosite FP -8.5
COc1cccc(C#Cc2ccc([C@H]3[C@H]4CN(C(=O)c5ccccc5)CC(=O)N4[C@H]3CO)cc2)c1	none
O=C(C1CCC1)N1CC(=O)N2[C@H](CO)[C@H](c3ccc(C#Cc4cccc(F)c4)cc3)[C@H]2C1	IDE exosite FP -10.3
O=C(NC1CCCCC1)N1CC(=O)N2[C@@H](CO)[C@H](c3ccc(-c4cccc(F)c4)cc3)[C@@H]2C1	none
Cc1ccccc1-c1ccc([C@@H]2[C@@H](CO)N3C(=O)CN(C(=O)Nc4ccccc4)C[C@H]23)cc1	IDE exosite FP -6.1
O=S(=O)(c1ccccc1)N1CCCCN2[C@H](CO)[C@H](c3ccc(C#Cc4ccccc4)cc3)[C@H]2C1	none
COc1ccc2c3c(n(C)c2c1)[C@H](CO)N(Cc1ccccc1OC)CC31CN(C)C1	none
Cc1cccc(-c2ccc([C@@H]3[C@@H](CO)N4CCCCN(S(=O)(=O)c5cn(C)cn5)C[C@@H]34)cc2)c1	IDE exosite FP -18
C[C@@H]1CN([C@@H](C)CO)C(=O)c2ccccc2-c2ccccc2CO[C@H]1CN(C)C(=O)Nc1cccc(C(F)(F)F)c1	none
N#C[C@H]1[C@H](c2ccc(-c3cccnc3)cc2)[C@H](CO)N1C(=O)Nc1ccc(F)cc1	none
O=C(Cc1cccnc1)N1CC(=O)N2[C@H](CO)[C@H](c3ccc(/C=C/c4ccccc4)cc3)[C@@H]2C1	IDE exosite FP -5.1
CCCC#Cc1ccc([C@@H]2[C@H]3CN(C(=O)Cc4cccnc4)CC(=O)N3[C@H]2CO)cc1	IDE exosite FP -4.3
Cc1cccc(-c2ccc([C@@H]3[C@H]4CN(C(=O)Cc5ccccn5)CC(=O)N4[C@H]3CO)cc2)c1	IDE exosite FP -15
COc1ccccc1-c1ccc([C@H]2[C@@H](CO)N[C@@H]2CNC(=O)C2CCCC2)cc1	IDE exosite FP -10.9
COCC#Cc1ccc([C@@H]2[C@H]3CN(C(=O)CN4CCOCC4)CC(=O)N3[C@H]2CO)cc1	none
Cc1ccc(-c2ccc([C@@H]3[C@@H](CO)N4C(=O)CN(C(=O)Nc5ccc(F)cc5)C[C@H]34)cc2)cc1	none
CO[C@H]1CN(C)C(=O)c2cc(NC(C)=O)ccc2OC[C@H](C)N(C(=O)Cc2ccccn2)C[C@H]1C	none
CCCNC(=O)N1CC(=O)N2[C@H](C1)[C@@H](c1ccc(-c3cccc(C)c3)cc1)[C@@H]2CO	IDE exosite FP -15
COc1ccc2c3c(n(C)c2c1)[C@H](CO)N(S(=O)(=O)c1ccc(C)cc1)CC31CCN(Cc2cccnc2)CC1	none
